Assay [1] in a line: NCI Yeast Anticancer Drug Screen. Data for the rad50 strain (AID 155).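 Note: 0% = growth of vehicle-only cultures of the same strain.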 As to conditions: S. cerevisiae rad50 strain growth inhibition, active compounds read high. The procedure, abridged: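 Genetically altered yeast (DNA repair pathway); compound treatment; growth inhibition vs vehicle ctrl.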
Assay [2] is described as follows: NCI Yeast Anticancer Drug Screen. Data for the mec2-1 strain (AID 157). As to conditions: S. cerevisiae mec2-1 strain, active compounds read high. A digest of the protocol: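 Readout is yeast growth inhibition, normalised to vehicle-treated controls, in the mec2-1 strain exposed to compound.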
The nature of assay [3]: NCI Yeast Anticancer Drug Screen. Data for the sgs1 mgt1 strain (AID 161).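 Note: 0% = growth of cultures given vehicle only.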 As to conditions: S. cerevisiae sgs1 mgt1 strain, active compounds read high. The procedure, abridged:
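Yeast cells carrying a defined DNA-repair defect were exposed to test compounds. Growth inhibition was measured relative to vehicle-treated controls.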

A short description of assay [4]: NCI Yeast Anticancer Drug Screen. Data for the cln2 rad14 strain (AID 165).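 Note: 0% = growth equal to vehicle treated cultures.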 As to conditions: S. cerevisiae cln2 rad14 strain, active compounds read high. A digest of the protocol: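 Relative to vehicle controls, growth inhibition of compound-treated cln2 rad14 yeast was recorded.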
The nature of assay [5]: NCI Yeast Anticancer Drug Screen. Data for the bub3 strain (AID 167). As to conditions: S. cerevisiae bub3 mutant strain, active compounds read high. A digest of the protocol: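 Yeast carrying a defined mutation is treated with each compound, and growth is compared with that of vehicle-exposed cells to give inhibition.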
Assay [6] can be described thus: NCI Yeast Anticancer Drug Screen. Data for the mlh1 rad18 strain (AID 175). Conditions: S. cerevisiae mlh1 rad18 strain growth inhibition, active compounds read high. The procedure, abridged: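 Test agents were incubated with a yeast strain of defined genotype (DNA damage repair defect). Inhibition of growth was derived by comparison with vehicle-exposed cultures.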
The mark [7] stands for this setting: at 5.0 µM (retest, dose inferred, filed as 0.5).
Where [8] appears, read: at 50.0 µM (retest, dose inferred, filed as 5.0).

“And” between values parts separate entries of the source, which are not always exact repeats. Equal entries are not always repeated. Compounds without any hit were thinned out: in the full panel of roughly 79,000, 15% have a hit. Values without a mark were called inactive. The source made the active and inactive calls. Cut-off read from the data, not from the text of the source: active = growth inhibition above about 70%; inactive = the rest.

On to `CCOC(=O)C(Cc1ccccc1[N+](=O)[O-])C(=O)OCC`, for which the growth inhibition in assay [1] (setting [7]) is -5%; in assay [1] (setting [8]) it was -33%; in assay [1] (at 50.0 µM) it was 5.4%; in assay [2] (setting [7]), -27%; in assay [2] (setting [8]), -5%; in assay [2] (at 50.0 µM), -3.7%. Also, the growth inhibition in assay [3] (setting [7]) was -21%; in assay [3] (setting [8]), 3%; in assay [3] (at 50.0 µM), 28.6%; in assay [4] (setting [7]), 17%; in assay [4] (setting [8]), 10%; in assay [4] (at 50.0 µM), 7.75%. Moreover, the growth inhibition in assay [5] (setting [7]) was 30%; in assay [5] (setting [8]), 3%; in assay [5] (at 50.0 µM) it was 44.6%; in assay [6] (setting [7]), 0%; in assay [6] (setting [8]), -22%; in assay [6] (at 50.0 µM), 20.5%.

Take `CCC(C)c1ccc(O)c(C(C)CC)c1` (centres undefined): the growth inhibition in assay [1] (setting [7]) is 40%; in assay [1] (setting [8]), 98% (active); in assay [1] (at 50.0 µM), 58.9%; in assay [2] (setting [7]) it was 57%; in assay [2] (setting [8]), 98% (active); in assay [2] (at 50.0 µM), 30.3%. The growth inhibition in assay [3] (setting [7]) was -26%; in assay [3] (setting [8]), 72% (active); in assay [3] (at 50.0 µM), 45.8%; in assay [4] (setting [7]) it was 15%; in assay [4] (setting [8]), 60%; in assay [4] (at 50.0 µM), 27.8%. The growth inhibition in assay [5] (setting [7]) is 38%; in assay [5] (setting [8]), 63%; in assay [5] (at 50.0 µM), 68.7%; in assay [6] (setting [7]), 44%; in assay [6] (setting [8]) it was 99% (active); in assay [6] (at 50.0 µM), 58.9%.

Take `O=[N+]([O-])Cc1cnc2nncn2n1`: the growth inhibition in assay [1] (setting [7]) is -6%; in assay [1] (setting [8]), 96% (active); in assay [1] (at 50.0 µM), 86.3% (active); in assay [2] (setting [7]) it was -9%; in assay [2] (setting [8]), 97% (active); in assay [2] (at 50.0 µM), 98.4% (active). For the same molecule, the growth inhibition was 2% in assay [3] (setting [7]); 96% (active) in assay [3] (setting [8]); 99.2% (active) in assay [3] (at 50.0 µM); 2% in assay [4] (setting [7]); 53% in assay [4] (setting [8]); 24.2% in assay [4] (at 50.0 µM). The growth inhibition is -27% in assay [5] (setting [7]); 99% (active) in assay [5] (setting [8]); 38.5% in assay [5] (at 50.0 µM); -12% in assay [6] (setting [7]); 97% (active) in assay [6] (setting [8]); 87.5% (active) in assay [6] (at 50.0 µM).

Turning to `Nc1ccc2c3c(cccc13)C(=O)N(CCCBr)C2=O`, the growth inhibition in assay [1] (setting [7]) is 9%; in assay [1] (setting [8]), 98% (active); in assay [1] (at 50.0 µM), 92.9% (active); in assay [2] (setting [7]), -5%; in assay [2] (setting [8]), 67%; in assay [2] (at 50.0 µM), 0.7%. In addition, the growth inhibition was -17% in assay [3] (setting [7]); 80% (active) in assay [3] (setting [8]); 55.4% in assay [3] (at 50.0 µM); 16% in assay [4] (setting [7]); 88% (active) in assay [4] (setting [8]); 45.1% in assay [4] (at 50.0 µM). The growth inhibition was 6% in assay [5] (setting [7]); 78% (active) in assay [5] (setting [8]); 5.15% in assay [5] (at 50.0 µM); 32% in assay [6] (setting [7]); 94% (active) in assay [6] (setting [8]); 82.8% (active) in assay [6] (at 50.0 µM).

For the molecule `O=C1NC(=O)c2c1cccc2[N+](=O)[O-]`, the growth inhibition is -7% in assay [1] (setting [7]); 31% and 12% in assay [1] (setting [8]); -4.8% and 18.4% in assay [1] (at 50.0 µM); -20% and 2% in assay [2] (setting [7]); 4% and 8% in assay [2] (setting [8]); -4% and 25% in assay [2] (at 50.0 µM). Besides, the growth inhibition in assay [3] (setting [7]) is -2% and 0%; in assay [3] (setting [8]), 0% and 8%; in assay [3] (at 50.0 µM) it was 9.25% and -3.15%; in assay [4] (setting [7]), -5% and 0%; in assay [4] (setting [8]), -6% and -5%; in assay [4] (at 50.0 µM) it was 45.3% and 50.4%. In addition, the growth inhibition is 37% and -2% in assay [5] (setting [7]); -4% and 8% in assay [5] (setting [8]); -1.4% and 20.1% in assay [5] (at 50.0 µM); -4% and -3% in assay [6] (setting [7]); 3% and 13% in assay [6] (setting [8]); 8.5% and 2.2% in assay [6] (at 50.0 µM).

As to `CC(=O)OC(OC(C)=O)c1c2ccccc2cc2ccccc12`, the growth inhibition in assay [1] (setting [7]) is 36%; in assay [1] (setting [8]), 97% (active); in assay [1] (at 50.0 µM) it was 89.3% (active); in assay [2] (setting [7]), 15%; in assay [2] (setting [8]) it was 96% (active); in assay [2] (at 50.0 µM), 93.2% (active). Further, the growth inhibition in assay [3] (setting [7]) was 27%; in assay [3] (setting [8]), 97% (active); in assay [3] (at 50.0 µM) it was 88.9% (active); in assay [4] (setting [7]), 14%; in assay [4] (setting [8]) it was 92% (active); in assay [4] (at 50.0 µM), 91.1% (active). Further, the growth inhibition in assay [5] (setting [7]) is 8%; in assay [5] (setting [8]) it was 97% (active); in assay [5] (at 50.0 µM), 85.5% (active); in assay [6] (setting [7]), 23%; in assay [6] (setting [8]) it was 97% (active); in assay [6] (at 50.0 µM) it was 85.7% (active).

Consider `Clc1ccc(CNCCCNCc2ccc(Cl)cc2)cc1`, for which the growth inhibition in assay [1] (setting [7]) is 80% (active); in assay [1] (setting [8]), 15%; in assay [1] (at 50.0 µM), 27.8%; in assay [2] (setting [7]) it was 100% (active); in assay [2] (setting [8]), 31%; in assay [2] (at 50.0 µM) it was 23%. The growth inhibition is 67% in assay [3] (setting [7]); 31% in assay [3] (setting [8]); 50.4% in assay [3] (at 50.0 µM); 49% in assay [4] (setting [7]); 13% in assay [4] (setting [8]); 72% (active) in assay [4] (at 50.0 µM). In addition, the growth inhibition is 91% (active) in assay [5] (setting [7]); 20% in assay [5] (setting [8]); 27.3% in assay [5] (at 50.0 µM); 96% (active) in assay [6] (setting [7]); 13% in assay [6] (setting [8]); 29.9% in assay [6] (at 50.0 µM).

As to `C=C1C(=O)N2c3ccccc3C(C)(C)C2(S)C(=O)N1C` (centres undefined), the growth inhibition is 9% in assay [1] (setting [7]); 87% (active) in assay [1] (setting [8]); 88.8% (active) in assay [1] (at 50.0 µM); 3% in assay [2] (setting [7]); 86% (active) in assay [2] (setting [8]); 95.6% (active) in assay [2] (at 50.0 µM). The growth inhibition in assay [3] (setting [7]) was 3%; in assay [3] (setting [8]), 67%; in assay [3] (at 50.0 µM) it was 96.5% (active); in assay [4] (setting [7]), -9%; in assay [4] (setting [8]), 40%; in assay [4] (at 50.0 µM), 63.9%. Besides, the growth inhibition was -5% in assay [5] (setting [7]); 78% (active) in assay [5] (setting [8]); 93.6% (active) in assay [5] (at 50.0 µM); 5% in assay [6] (setting [7]); 83% (active) in assay [6] (setting [8]); 96.7% (active) in assay [6] (at 50.0 µM).

For the origin of these results see PubChem BioAssay (NCI).
